This is a sample that favours compounds with a hit; in the whole collection about 5.7% have one here.
DAX1 inh-1 = DAX1 (NR0B1) inhibition, primary screen. HEK293T StAR-luciferase reporter, SF-1/DAX-1 repression relief. inhibition, % at 6.8 µM. 370,000 tested, 1.1% active;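 active = inhibition above the mean over all tested compounds plus 3 SD, cut at about 3.6% in these data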;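 note: 0% = DAX-1 cells with DMSO and 100% = cells lacking DAX-1 with DMSO; higher inhibition means more luminescence from relief of DAX-1 repression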
ssDAF-12 act = S. stercoralis DAF-12 activation, primary screen; HEK293 ssDAF-12/GRIP1 lit1-tk-luc reporter, luminescence; % of 3 µM dafachronic acid response; 370,000 tested, 1% active; activation, % at 6.8 µM;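 active = activation above the mean over all tested compounds plus 3 SD, cut at about 0.9% in these data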;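 note: 0% = DMSO-only wells and 100% = 3 µM delta7-dafachronic acid wells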
hcDAF-12 act = H. contortus DAF-12 activation, primary screen | 370,000 tested, 1.4% active | activation, % at 6.8 µM | HEK293 hcDAF-12 lit1-tk-luc reporter, luminescence; 0% DMSO, 100% Δ7-dafachronic acid;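 active = activation above the mean of all tested compounds plus 3 SD, cut at about 5.5% in these data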;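 note: 100% = response to 3 µM Δ7-dafachronic acid high control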
DAX1 inh-2 = inhibits human nuclear receptor DAX1. HEK293 Gal4-DAX1 luciferase reporter, luminescence. 340,000 tested, 0.99% active. inhibition, % at 6.75 µM. AID 504766;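 active = inhibition above the mean over all tested compounds plus 3 SD, cut at about 4.2% in these data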;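 note: 0% = DAX1-transfected cells with DMSO and 100% = empty-vector control cells with DMSO; inhibition shows as a rise in luminescence from relieved DAX1 repression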
Target sequence (P51843 207-470 limits assumed): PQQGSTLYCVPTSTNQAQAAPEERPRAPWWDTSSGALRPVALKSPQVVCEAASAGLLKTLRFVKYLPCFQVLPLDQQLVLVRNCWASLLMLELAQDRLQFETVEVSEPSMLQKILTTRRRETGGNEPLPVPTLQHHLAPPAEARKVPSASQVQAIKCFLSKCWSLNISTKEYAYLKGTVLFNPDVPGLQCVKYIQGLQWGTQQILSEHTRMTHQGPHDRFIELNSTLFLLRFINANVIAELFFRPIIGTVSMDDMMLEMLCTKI
AHR act = activates the human aryl hydrocarbon receptor; 320,000 tested, 2.5% active; AHR-responsive luciferase reporter cells, luminescence; activation, % at 5 µM; in the data active = activation above about 47%;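 note: 0% = vehicle wells and 100% = reference agonist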
hgDAF12 agonist = agonists of H. glycines DAF-12 nuclear receptor | activation, % at 6.8 µM | HEK293 GAL4-hgDAF12 UAS-luciferase reporter, agonist luminescence; normalized to butyrate control | 370,000 tested, 1.8% active;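 active = activation above a cutoff set at the mean of all screened compounds plus 3 SD, cut at about 10% in these data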;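 note: 0% = DMSO wells and 100% = sodium butyrate wells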
DAX1 inh confirm = NR0B1 (human) inhibition, confirmation. 2,400 tested, 87% active. shares compounds with DAX1 inh-1. HEK293T StAR-promoter luciferase reporter, SF-1/DAX-1 repression. inhibition, % at 6.8 µM;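 active = inhibition above the average of every tested compound plus 3 SD, cut at about 3.8% in these data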;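 note: 0% = DAX-1 cells with DMSO and 100% = no DAX-1 control cells with DMSO; active compounds raise luminescence by relieving repression of the StAR reporter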
SF1 AF2mut Luc = counter-screen for DAX1 inhibitors: nonselective inhibitors with SF-1 AF2 mutant | shares compounds with DAX1 inh-1 | 2,400 tested, 78% active | inhibition, % at 6.8 µM | HEK293 StAR-luciferase, luminescence;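 active = inhibition above the mean of all tested compounds plus 3 SD, cut at about 3% in these data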;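 note: 0% = DAX-1 transfected cells with DMSO and 100% = cells without DAX-1 with DMSO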
LXRb hcDAF ctr = counter-screen for hcDAF-12 agonists: agonists of human LXR-beta | 3,400 tested, under 10 active | activation, % at 6.8 µM | AID 743027 | shares compounds with hcDAF-12 act | HEK293 Gal4-LXR tk-luc reporter, luminescence, 24 h; normalized: DMSO 0%, positive control 100%;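 active = mean percent activation of the reporter above a cutoff set as the average over tested compounds plus their standard deviation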
Target sequence (P55055 whole entry, looked up, the tested form may be a part): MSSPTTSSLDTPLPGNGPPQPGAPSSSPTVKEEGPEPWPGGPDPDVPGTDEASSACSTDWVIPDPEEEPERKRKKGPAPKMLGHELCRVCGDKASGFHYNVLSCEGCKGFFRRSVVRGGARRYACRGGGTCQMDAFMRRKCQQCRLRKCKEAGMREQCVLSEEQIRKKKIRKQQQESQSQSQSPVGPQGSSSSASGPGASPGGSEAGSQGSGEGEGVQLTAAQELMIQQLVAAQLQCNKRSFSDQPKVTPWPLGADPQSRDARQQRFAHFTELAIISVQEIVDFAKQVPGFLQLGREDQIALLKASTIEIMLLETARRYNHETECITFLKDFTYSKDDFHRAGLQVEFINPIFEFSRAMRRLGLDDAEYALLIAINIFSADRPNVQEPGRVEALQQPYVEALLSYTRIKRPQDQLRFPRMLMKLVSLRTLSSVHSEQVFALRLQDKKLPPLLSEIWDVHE
hcDAF12 ag = confirmation of H. contortus DAF-12 agonists | shares compounds with hcDAF-12 act | HEK293 hcDAF-12 lit1-tk-luc reporter, luminescence; % of Δ7-dafachronic acid response | activation, % at 6.8 µM | 3,400 tested, 61% active | AID 743032;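 active = mean activation across triplicate tests above the threshold derived from the earlier primary screen, cut at about 5.5% in these data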;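 note: 0% = DMSO only wells and 100% = 3 µM Δ7-dafachronic acid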
hgDAF12 conf = confirmation of H. glycines DAF-12 agonists; shares compounds with hgDAF12 agonist; HEK293 GAL4-hgDAF12 luciferase reporter, agonist mode; percent of butyrate response; activation, % at 6.8 µM; 3,300 tested, 80% active;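 active = mean activation over triplicate wells above the hit cutoff derived from the earlier primary screen, cut at about 11% in these data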;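 note: 0% = DMSO low control and 100% = 2 mM sodium butyrate high control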
LXR ag 2 = LXR-beta agonism as DAF-12 counter-screen; shares compounds with hgDAF12 agonist; HEK293 Gal4-LXR luciferase reporter, 24 h; activation, % at 6.8 µM; 3,300 tested, under 10 active; AID 743051;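 active = mean activation of the triplicate above a set limit carried over from the primary screen, none filed active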
* = called active by the depositor; · = no result shown.

SMILES | DAX1 inh-1 | ssDAF-12 act | hcDAF-12 act | DAX1 inh-2 | AHR act | hgDAF12 agonist | LXRb hcDAF ctr | hcDAF12 ag | others
C=CCNc1ncnc2c1cnn2-c1ccc(Cl)cc1 | 8.8* | 0 | 4 | 1 | 39 | 15* | · | · | DAX1 inh confirm=16*;SF1 AF2mut Luc=8.1*;hgDAF12 conf=27*;LXR ag 2=1
CC(=O)N1CCC(N(CCN2CCOCC2)C(=S)Nc2ccc(C)cc2)CC1 | 1 | -1 | 0 | 1 | 0 | 2 | · | ·
Cc1cc2nc(N3C(=O)CNC3=S)sc2cc1C | 6.7* | 1.0* | 2 | 0 | 3 | 17* | · | · | DAX1 inh confirm=14*;SF1 AF2mut Luc=7.0*;hgDAF12 conf=13*;LXR ag 2=1
Cc1cccnc1NC(=O)c1ccc2c(c1)OCO2 | 1 | -1 | 3 | 1 | 12 | 2 | · | ·
COc1cc2c(cc1OC)CN(CC(=O)Nc1ccccc1SC)CC2 | -2 | -2 | -2 | -1 | -1 | -2 | · | ·
CCOC(=O)c1csc(NC(=O)COc2ccc(Cl)cc2Cl)n1 | 0 | -2 | -2 | 0 | 14 | -1 | · | ·
O=C(NCc1nnc(SCc2ccc(C(F)(F)F)cc2)n1-c1ccccc1)C12CC3CC(CC(C3)C1)C2 | -1 | -2 | 0 | 0 | -1 | -1 | · | ·
CCOC(=O)CC(NS(=O)(=O)c1ccc2[nH]cc(C(=O)O)c(=O)c2c1)c1ccc(OCC)c(OC)c1 (configuration not stated) | 0 | -1 | -1 | -1 | -2 | 0 | · | ·
COC(=O)c1cccc(NC(=O)c2cccc(-n3cnnn3)c2)c1 | -2 | -2 | 0 | -1 | · | 0 | · | ·
CC(=O)CCSc1ncnc2sc(-c3ccccc3)cc12 | 13* | 1.2* | 4 | 2 | 4 | 16* | · | · | DAX1 inh confirm=16*;SF1 AF2mut Luc=7.9*;hgDAF12 conf=13*;LXR ag 2=1
Cc1cc(C(=O)COC(=O)c2ccc(Cl)c(S(N)(=O)=O)c2)c(C)n1C1CC1 | 8.0* | 0 | 2 | 1 | -2 | 14* | · | · | DAX1 inh confirm=8.3*;SF1 AF2mut Luc=5.4*;hgDAF12 conf=15*;LXR ag 2=0
Cc1ccc(-c2nc3ccc(C)cn3c2Cc2ccsc2)cc1 | 11* | 0 | 5 | · | · | 17* | · | · | DAX1 inh confirm=7.0*;SF1 AF2mut Luc=3.0*;hgDAF12 conf=1;LXR ag 2=0
Fc1cccc(/C=N/Nc2nncc3ccccc23)c1 | 3 | 1.5* | 12* | -1 | 55* | 21* | 2 | 14* | hgDAF12 conf=23*;LXR ag 2=1
Cc1ccc(C(=O)CCC(=O)NC2CCCC(C)C2C)cc1 (configuration not stated) | -1 | -1 | -1 | -1 | 0 | 1 | · | ·
O=C(N/N=C/c1c[nH]c2ccccc12)C1CC1(c1ccccc1)c1ccccc1 (configuration not stated) | 0 | -1 | 2 | 0 | 20 | 3 | · | ·
Cc1ccc(S(=O)(=O)Nc2ccc(-c3nc4ccc(C)cc4s3)cc2)cc1 | 0 | -1 | 1 | -1 | 20 | 1 | · | ·
N=C1N(c2ccccc2)C(=S)C(=Nc2ccccc2)N1c1ccccc1 | 8.6* | 0 | 9.8* | 3 | · | 17* | 0 | 1 | DAX1 inh confirm=-5;SF1 AF2mut Luc=-3;hgDAF12 conf=7;LXR ag 2=0
NCCSc1c(-c2ccc(F)cc2)[nH]c2ccccc12 | -1 | -1 | 0 | 0 | 12 | 2 | · | ·
COc1ccc2nc(Nc3ccccc3)sc2c1 | 7.3* | 0 | 5 | 3 | 6 | 26* | · | · | DAX1 inh confirm=12*;SF1 AF2mut Luc=9.5*;hgDAF12 conf=14*;LXR ag 2=1
COc1ccc(-c2csc(N3C(=O)CNC3=S)n2)cc1 | 5.5* | 1.1* | 8.2* | -2 | 3 | 17* | 2 | 8.8* | DAX1 inh confirm=14*;SF1 AF2mut Luc=6.6*;hgDAF12 conf=16*;LXR ag 2=1
O=C(Nc1ccccc1F)Nc1cc(Cl)ccc1-n1cncn1 | 0 | -2 | -3 | -1 | 11 | 1 | · | ·
Cc1ccc(C(=O)CSc2cc(C)[nH]c(=O)n2)cc1 | 12* | 0 | 3 | 5.0* | 7 | 15* | · | · | DAX1 inh confirm=11*;SF1 AF2mut Luc=8.3*;hgDAF12 conf=16*;LXR ag 2=1
COc1ccc(NC(=O)n2ncc3c(C)cccc32)cc1 | 3 | 0 | 12* | 4 | -8 | 14* | 1 | 11* | hgDAF12 conf=21*;LXR ag 2=1
CC(C)(C)c1ccc(C(=O)Nc2ccccc2Cl)cc1 | 7.7* | 1.5* | 10* | 5.0* | 10 | 32* | 2 | 9.4* | DAX1 inh confirm=16*;SF1 AF2mut Luc=6.5*;hgDAF12 conf=19*;LXR ag 2=1
O=C(O)C(=O)/C(=C\c1ccc(Cl)cc1)c1ccc2ccccc2n1 | 7.8* | 2.5* | 14* | 2 | 65* | 14* | 1 | 11* | DAX1 inh confirm=9.1*;SF1 AF2mut Luc=4.6*;hgDAF12 conf=1;LXR ag 2=1
SMILES | DAX1 inh-1 | ssDAF-12 act | hcDAF-12 act | DAX1 inh-2 | AHR act | hgDAF12 agonist | LXRb hcDAF ctr | hcDAF12 ag | others
CC(=O)N(C)c1ccc(N=Nc2c(C)[nH]n(C(N)=S)c2=O)cc1 | 4.8* | 0 | 6.5* | 4 | 6 | 16* | · | · | DAX1 inh confirm=12*;SF1 AF2mut Luc=5.3*;hgDAF12 conf=17*;LXR ag 2=1
O=C(CSc1nc(-c2ccc(F)cc2)cc(C(F)(F)F)n1)NCCN1CCOCC1 | 0 | -1 | 0 | 2 | -1 | 0 | · | ·
Cc1noc(C)c1C(=O)Nc1nc2ccc(F)cc2s1 | 8.9* | 1 | 7.0* | 2 | 35 | 14* | 2 | 5.8* | DAX1 inh confirm=9.8*;SF1 AF2mut Luc=5.3*;hgDAF12 conf=14*;LXR ag 2=1
CCc1ccc2c(c1)/C(=C/C(=O)c1cccs1)C(=O)N2 | -1 | -1 | 0 | -1 | 19 | -2 | · | ·
C/C(CC(=O)Nc1cc(C)ccn1)=N\NC(=O)c1ccncc1 | 0 | -1 | -1 | 0 | 13 | 0 | · | ·
Cc1ccc(NC(=S)C2=C(O)c3sccc3N(C)S2(=O)=O)cc1 | 0 | 0 | 0 | -1 | 4 | -3 | · | ·
COc1ccc(Br)cc1CN(C)C(=O)Cc1ccc(OC)c(S(=O)(=O)N2CCOCC2)c1 | -2 | -1 | 0 | 0 | 3 | -1 | · | ·
Cc1cc(-c2nc3cc(F)ccc3s2)ccc1N | 7.0* | 3.7* | 18* | -3 | · | 20* | 2 | 17* | DAX1 inh confirm=8.4*;SF1 AF2mut Luc=4.5*;hgDAF12 conf=24*;LXR ag 2=1
Cc1ccc(OCc2nc(-c3ccccn3)no2)cc1 | 5.1* | 0.9* | 8.9* | 0 | 2 | 18* | 1 | 3 | DAX1 inh confirm=16*;SF1 AF2mut Luc=7.2*;hgDAF12 conf=15*;LXR ag 2=1
Cc1ccc2nc(-c3ccccc3)c(Cc3ccccn3)n2c1 | 5.1* | 1.4* | 7.4* | · | · | 13* | 1 | 8.3* | DAX1 inh confirm=7.4*;SF1 AF2mut Luc=6.2*;hgDAF12 conf=16*;LXR ag 2=0
O=C(NC1CCCCC1)C1Cc2ccccc2CN1S(=O)(=O)c1ccc(F)cc1 (configuration not stated) | 0 | -1 | -3 | 0 | -2 | 1 | · | ·
